Compound activity deposited in PubChem by several laboratories.
TWEAK-Fn14 inh: TWEAK-Fn14 signaling inhibition | TWEAK-stimulated Fn14 reporter cells, luciferase luminescence, 8 h | inhibition, % at 10 µM | 360,000 tested, 2% active; in the data active means inhibition above about 50%
MITF TRPM1 inh: MITF TRPM1 promoter inhibition in SK-MEL-5 cells; SK-MEL-5 TRPM1 promoter luciferase, 24 h; inhibition, % at 12.5 µM; 330,000 tested, 0.83% active; AID 488899;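 active means mean inhibition across replicates of 60% or more, whatever share of single replicates reaches that level; inconclusive means some that reach 60%, reason not given; inactive means mean inhibition across replicates below 60%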
Shn3 3UTR inh: reduces Shn3 3'UTR luciferase signal in osteoblasts; 360,000 tested, 0.52% active; AID 588674; inhibition, % at 12.5 µM; Clone20 osteoblast Shn3 3'UTR firefly luciferase, 24 h;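 active means mean inhibition of at least 75% with every replicate also reaching 75%; inconclusive means mean inhibition at least 75% but some replicate below; inactive means mean inhibition below 75%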;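 further: 0% = median of neutral control wells and 100% = pilot-screen positive control compound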
LMP1 NFkB inh: Epstein-Barr LMP1 NF-kappaB reporter inhibition; LMP1-induced NF-kappaB luciferase reporter cells, luminescence; inhibition, % at 12.5 µM; 350,000 tested, 0.69% active; in the data active means inhibition above about 41%; inconclusive means no clear call, values can overlap the other calls;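 further: 0% = neutral control wells and 100% = reference inhibitor control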
TROY signal inh: blocks TROY-dependent signaling in reporter cells; Q293 LMP1-TROYcd NF-kB luciferase reporter, 4 h; inhibition, % at 10 µM; 360,000 tested, 0.98% active;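 active means compounds whose plate-normalised and pattern-corrected inhibition of the luciferase reporter signal at the single screening dose is 50% or more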
Peg3 promoter: reduces Peg3 promoter-driven luciferase expression in HeLa; inhibition, % at 20 µM; 360,000 tested, 1.7% active; HeLa PEG-Prom luciferase reporter, luminescence, overnight; AID 588405;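 active means inhibition of at least 50% at 20 µM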
* hit, by the source's call; ? = inconclusive; nt = no result given. Most compounds without a hit are left out; they make up all but 4.1% or so of the library.

SMILES | TWEAK-Fn14 inh | MITF TRPM1 inh | Shn3 3UTR inh | LMP1 NFkB inh | TROY signal inh | Peg3 promoter
Cc1ccc(-c2nc(=S)c3c(n2Cc2cccnc2)CC(C)(C)OC3)cc1 | 74* | -4 | -3 | 2 | 7 | 0
COc1ccc(C(=O)CN2C(=O)c3ccccc3C2=O)cc1 | -12 | nt | -6 | nt | -44 | -23
Cc1cc(C)n(CCNC(=O)c2cc(COc3ccc4ncccc4c3)on2)n1 | 9 | 8 | 28 | 1 | 13 | 1
CC(CCC(C)C(C)(C)C)[C@@H]1CC[C@H]2C3C[C@H](OS(O)(=S)=S)[C@H]4C[C@H](OS(O)(=S)=S)[C@@H](OS(O)(=S)=S)C[C@]4(C)[C@H]3CC[C@]12C (stereo partly drawn) (tested in a mixture with another compound) | -58 | -21 | 21 | 0 | 36 | 58*
Cc1ccc(S(=O)(=O)N2CCOc3ccccc32)c(C)c1NS(C)(=O)=O | 95* | -14 | 17 | -3 | 3 | 10
CCN1/C(=C/c2ccc3cccc(C)c3[n+]2CC)Sc2ccccc21 | 1 | 72* | 51 | -3 | 42 | 56*
Cc1ccc(C(=O)Nc2ccc3ncccc3c2)cc1 | 94* | 48 | 48 | 45* | 56* | 21
Cc1cc(C)n(C(=O)CN2C(=O)c3ccccc3C2=O)n1 | 21 | 3 | -45 | 5 | -10 | -4
CCOC(=O)Cc1csc(NC(=O)c2cc3c(s2)CCCC3)n1 | -6 | -20 | 15 | 1 | -24 | -139
CN1C(=O)C2(Oc3ccccc3C3CC(c4ccccc4)=NN32)c2ccccc21 (stereo not drawn) | 81* | -36 | -105 | -30 | -43 | -165
C=CCNc1nc2c(c(=O)n(C)c(=O)n2C)n1CCCCCC | 23 | 33 | 88* | 1 | 14 | 18
C=CCn1c(SCc2ccc(C(=O)Nc3nccs3)cc2)nnc1-c1ccc(C)c(Cl)c1 | 92* | 19 | 75 | 6 | 44 | 52*
COc1cccc(CN(C(=O)COc2ccc(C)cc2)C2CCS(=O)(=O)C2)c1 (stereo not drawn) | 12 | -1 | -11 | 0 | -16 | 7
CCC(C)Nc1nc(-c2ccccn2)nc2ccccc12 (stereo not drawn) | -6 | 27 | ? | 48* | -5 | 32
O=C(N/N=C/c1ccc([N+](=O)[O-])o1)c1sc2ccccc2c1Cl | 9 | 78* | 20 | -4 | 11 | 40
COCCN(CCOC)S(=O)(=O)c1ccc(C(=O)Nc2nnc(C3CC3)o2)cc1 | 67* | 4 | 8 | -3 | -10 | 0
CC1(C)CC(=O)C(N=Nc2ccc3ncsc3c2)=C(O)C1 | -1 | -2 | -49 | -6 | -17 | -112
CCCCCCNC(=O)O[C@H]1Cn2c(=O)n(CCCCCC)c(=O)n2[C@@H]2CN(S(=O)(=O)c3ccc(C)cc3)C[C@]12O | -7 | nt | 10 | -8 | 18 | 18
CC(=O)N(c1ccccc1C)C1CCCC1 | 10 | -13 | -26 | -2 | 9 | 19
O=C1Nc2cc(C(=O)NCCCN3CCCC3)ccc2S/C1=C/c1cccc(Cl)c1 | -11 | nt | 3 | -38 | 2 | 99*
c1ccc(OCCNc2ccn3nc(-c4ccc(OCCN5CCOCC5)cc4)cc3n2)cc1 | 54* | nt | 31 | nt | 17 | 46
CC1CCCC(C)N1/N=C/c1ccccc1Br (stereo not drawn) | -4 | 0 | 5 | 2 | 0 | -6
CCOc1ccc(CN(C)CC(O)COC(c2ccc(OC)cc2)c2ccc(OC)cc2)cc1 (stereo not drawn) | -12 | -5 | 31 | -7 | -37 | 50*
Cc1cc(C)n(CC(=O)NNC(=O)c2ccc(NC(=O)CC#N)cc2)n1 | 7 | -1 | -5 | -8 | 6 | -12
Cc1ccc(C(=O)N/C(=C/c2ccc(Cl)cc2)C(=O)N2CCOCC2)cc1 | 7 | 3 | 2 | -9 | -4 | -3
SMILES | TWEAK-Fn14 inh | MITF TRPM1 inh | Shn3 3UTR inh | LMP1 NFkB inh | TROY signal inh | Peg3 promoter
N/C(=N\OC(=O)c1ccc2ccccc2c1)c1ccncc1 | 42 | -89 | -15 | -10 | 1 | -265
CSc1ncccc1C(=O)OCC(=O)Nc1ccc2c(c1)CCC2 | -6 | -4 | -1 | 2 | -47 | -25
CCN(CC)CCNC(=O)c1ccc(NC(=O)c2cccc(S(=O)(=O)N3c4ccccc4CC3C)c2)cc1 (stereo not drawn) | 10 | 93* | 7 | -5 | 12 | 86*
COc1cc2c3nnc(-c4ccc(F)cc4)c-3cn(Cc3cccc(F)c3)c2cc1OC | -19 | 75* | -8 | -5 | -7 | 96*
COc1cccc(Nc2nc(C(N)CO)cs2)n1 (stereo not drawn) | -10 | nt | -46 | nt | 4 | 6
COc1ccc(S(=O)(=O)N2CCCCC2c2cc(C(=O)Nc3ccc(OC)cc3C)no2)cc1 (stereo not drawn) | 25 | nt | 7 | nt | 19 | 1
C[C@H](CO)N1C[C@H](C)[C@@H](CN(C)C(=O)Nc2ccc(C(F)(F)F)cc2)Oc2c(NC(=O)NC3CCCCC3)cccc2C1=O | -11 | 1 | 17 | 7 | 7 | 7
COc1ccccc1-c1cc(NC=O)c2ncc(-c3ccc(F)cc3)n2c1 | 55* | nt | 15 | nt | 25 | 14
CCCCCCNC(=O)OC12CN(C(=O)OC(C)C)N(C(=O)OC(C)C)CC1(O)CN(S(=O)(=O)c1ccc(C)cc1)C2 (stereo not drawn) | 18 | nt | -4 | 6 | 2 | 84*
CC(C)C[C@H](NC(=O)c1nc[nH]c1C(=O)N[C@@H](CCCCNC(=O)OC(C)(C)C)C(=O)OC(C)(C)C)C(=O)OC(C)(C)C | 20 | 17 | 2 | -1 | 2 | 15
Cc1ccccc1N(CC(=O)NCCc1ccccc1)C(=O)c1csnn1 | 3 | 2 | -6 | -4 | 7 | -15
CCN1CCN(Cc2ccc(NC(=O)c3ccc(C)c(/C=C/c4cnc(Nc5cc(N6CCNCC6)nc(C)n5)cn4)c3)cc2C(F)(F)F)CC1 | -64 | 98* | 96* | 69* | -17 | 96*
COc1ccc(C(=O)COC(=O)c2cc(C)no2)c(OC)c1 | -6 | nt | 11 | 6 | -5 | -5
CC(C)(C)OC(=O)NCc1ccc(CNC(=O)c2[nH]cnc2C(=O)NCC(=O)OCc2ccccc2)cc1 | 17 | -2 | 12 | 5 | 46 | 52*
CCN(CC(=O)Nc1c(F)cccc1F)C(=O)c1ccc(NC(=O)CC2SC(N3CCCC3)=NC2=O)cc1 (stereo not drawn) | 3 | 7 | -11 | 4 | -6 | 6
O=C(c1ccco1)N1CCN(c2nc3ccccc3c(=O)n2-c2ccccc2)CC1 | -22 | 12 | 3 | 6 | 61* | 18
Cn1nccc1C(=O)Nc1ccc2c(c1)OCCO2 | 74* | 4 | 7 | -4 | 56* | -103
C=CCNc1sc(C(=O)c2ccc(C)cc2)c(N)c1C#N | 13 | 4 | -6 | -2 | -11 | -10
CC1CCN(c2nc(/C=C/c3ccccc3)nc3ccccc23)CC1 | -23 | 13 | -6 | -8 | -42 | -53
COc1ccc2nc(NC(=O)CCNC(=O)c3ccco3)sc2c1 | -16 | -89 | -111 | -35 | -71 | -208
Cc1ccc2c(=O)[nH]c(Cc3ccccc3C(=O)O)nc2c1 | 24 | 12 | -2 | 11 | 42 | -4
CN=c1scc(C)n1/N=C/c1ccc(O)cc1 | -7 | -44 | -47 | -6 | 59* | -251
